SMN2 splice up = qHTS Assay for Enhancers of SMN2 Splice Variant Expression. HEK293 SMN2-luciferase splicing reporter, luminescence, 30-36 h. Potency, µM (series often up to 46.1 µM), actives largely listed as activators. actives 2.8% (n = 210,000); note: nearly all actives have a fitted effect of over 55% in size
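HEK293 cells carry an SMN2 […]–luciferase reporter in which exon 7 inclusion puts luciferase in frame. Cells were plated 10-12 h before compound addition, then incubated 30-36 h at 37C. ONE-Glo luminescence was read; sodium butyrate at 4.5 mM final served as control.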
FLuc counter = qHTS profiling assay for firefly luciferase inhibitor/activator using purifed enzyme and Km concentrations of substrates (counterscreen for miR-21 project). purified FLuc, Km substrates, luminescence inhibition. Potency, µM (titrated, usually from 57.5 µM), usual class: inhibitors. actives 6.9% (n = 360,000). AID 588342, 2011; note: nearly all actives have a fitted effect of over 55% in size
Target sequence (P08659 whole entry, looked up): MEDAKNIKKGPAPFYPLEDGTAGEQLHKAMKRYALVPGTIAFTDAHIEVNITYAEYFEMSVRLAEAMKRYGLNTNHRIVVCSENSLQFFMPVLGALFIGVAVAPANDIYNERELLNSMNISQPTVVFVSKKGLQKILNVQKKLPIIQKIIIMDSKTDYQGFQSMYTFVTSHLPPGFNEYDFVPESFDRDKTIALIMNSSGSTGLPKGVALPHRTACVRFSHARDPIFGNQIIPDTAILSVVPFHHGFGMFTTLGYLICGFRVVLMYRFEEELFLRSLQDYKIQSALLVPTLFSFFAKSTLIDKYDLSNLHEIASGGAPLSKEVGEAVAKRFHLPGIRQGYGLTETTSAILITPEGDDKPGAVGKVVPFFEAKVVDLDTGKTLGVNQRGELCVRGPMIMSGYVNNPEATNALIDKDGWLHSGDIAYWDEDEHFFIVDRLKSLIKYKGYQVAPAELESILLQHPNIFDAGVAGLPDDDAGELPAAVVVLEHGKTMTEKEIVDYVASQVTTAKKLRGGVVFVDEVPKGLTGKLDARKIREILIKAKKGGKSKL
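Biochemical qHTS of compounds, final roughly 60 µM downward over six points, against 10 nM purified firefly luciferase using Km concentrations of substrates (10 uM D-luciferin, 10 uM ATP) in Tris acetate pH 7.5 buffer; luminescence output.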
NPC1 prom act = qHTS Assay for NPC1 Promoter Activators; Huh7 NPC1 promoter luciferase reporter, 24 h; actives 2.4% (n = 320,000); Potency, µM (series often up to 9.22 µM), actives largely listed as activators; AID 485313, 2010; note: nearly all actives have a fitted effect of over 60% in size
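Huh7 reporter cells (NPC1 promoter driving luciferase) are dosed with compound for 24 h at 37 °C, 5% CO2; luciferase detection reagent is then added and luminescence measured after 10 min at ambient temperature.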
Rab9 prom act = qHTS Assay for Rab9 Promoter Activators; Potency, µM (highest dose often 9.22 µM), usual class: activators; actives 2.8% (n = 320,000); Huh7 Rab9 promoter-luciferase reporter, luminescence, 24 h; note: nearly all actives have a fitted effect of over 60% in size
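Promoter activation is measured as luciferase luminescence in Huh7 cells stably transfected with a Rab9 promoter–luciferase construct, following 24 h compound exposure at 37 °C and 10 min reagent incubation at ambient temperature.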
ELG1 genotox = qHTS screen for small molecules that induce genotoxicity in human embryonic kidney (HEK293T) cells expressing luciferase-tagged ELG1; HEK293T ELG1-luciferase reporter, luminescence, 16 h; Potency, µM (highest dose often 46 µM), usual class: activators; actives 1.3% (n = 330,000); note: nearly all actives have a fitted effect of over 60% in size
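HEK293T cells expressing luciferase-tagged ELG1 were exposed to compound or DMSO vehicle for 16 hr at 37 °C and 5% CO2. Luciferase activity was then measured with ONE-Glo after 30 min at room temperature.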
Large screens that a line does not name were inactive. A selection: hits, their analogues and other compounds. The true share with any hit is near 7.4%. Calls come from the whole dose curve; as a rule, active = well fitted curve in the direction sought with a large enough effect; inconclusive = small, poorly fitted or top-dose-only effect, or another doubt; inactive = no such curve, though single readings can be large; an effect the other way counts as inactive or inconclusive.

COc1cc(OC)cc(-c2cc3cc4c(cc3cn2)OCO4)c1	ELG1 genotox 4.1µM (no result: SMN2 splice up, FLuc counter, NPC1 prom act, Rab9 prom act)
CC(C)(C)c1ccc(S(=O)(=O)/C=C/C#N)cc1	none (no result: FLuc counter, ELG1 genotox)
Cc1nc2nc(-c3ccc(Cl)cc3)[nH]n2c(=O)c1Cc1ccccc1	SMN2 splice up inconclusive, FLuc counter 3µM, NPC1 prom act inconclusive, ELG1 genotox inconclusive
COc1ccc(C(=O)c2ccc(CC#N)s2)cc1	SMN2 splice up 13µM, FLuc counter 12µM, NPC1 prom act inconclusive, Rab9 prom act inconclusive, ELG1 genotox inconclusive
COc1cccc2cc(-c3ccnc(=S)[nH]3)oc12	SMN2 splice up 11µM
CC1(C)CC(=O)C(N=Nc2ccc(-c3ccccc3)cc2)=C(O)C1	FLuc counter 2.1µM, ELG1 genotox inconclusive
CCOc1ccc(C(C(=O)NCC2CCCO2)N(Cc2cccnc2)C(=O)c2snc(C(N)=O)c2N)cc1 (configuration not stated)	none (no result: SMN2 splice up)
CSc1nc2ccccc2s1	none
CCC(=O)N1CCN(c2ccc(NC(=O)c3ccco3)cc2)CC1	FLuc counter inconclusive, ELG1 genotox inconclusive (no result: SMN2 splice up)
COc1ccc2nc(NC(=O)C3COc4ccccc4O3)sc2c1 (configuration not stated)	SMN2 splice up 12.6µM, FLuc counter 3.01µM, NPC1 prom act 1.58µM, Rab9 prom act 3.16µM, ELG1 genotox inconclusive
CCOC(=O)c1ccc(N/C=C2\CCCCC2=O)cc1	SMN2 splice up inconclusive, FLuc counter 2.69µM, NPC1 prom act 3.98µM, Rab9 prom act 2.51µM, ELG1 genotox 2.31µM
COc1c(C)cc(Br)cc1C(=O)Nc1cccc(NC(=O)c2ccco2)c1	none
O=C(O)/C=C/c1cn(-c2ccccc2)nc1-c1cccc([N+](=O)[O-])c1	FLuc counter inconclusive (no result: SMN2 splice up)
Nc1ccc(N(CCO)CCO)cc1	none (no result: SMN2 splice up)
O=S(=O)(NC1CCC(NS(=O)(=O)c2c(F)cccc2F)CC1)c1ccc2c(c1)OCCO2 (configuration not stated)	none (no result: SMN2 splice up)
COC(=O)CCc1c(C)c(C(=O)c2cc(OC)c(OC)c(OC)c2)c2ccccn12	none (no result: SMN2 splice up)
O=S(=O)(NCc1nc2cccnc2n1Cc1ccccc1)c1ccc2c(c1)CCCC2	none (no result: SMN2 splice up, NPC1 prom act, Rab9 prom act, ELG1 genotox)
COc1ccc(-c2cn[nH]c2C)cc1	none (no result: SMN2 splice up)
O=C1CCCC/C1=C\Nc1ccc(O)cc1	SMN2 splice up inconclusive, FLuc counter inconclusive, ELG1 genotox inconclusive
COc1ccc(C2CC(C)(c3ccc(OC)cc3OC)Nc3ccccc3N2)c(OC)c1 (configuration not stated)	FLuc counter 7.57µM, NPC1 prom act 2.82µM, Rab9 prom act 1.12µM, ELG1 genotox 8.2µM (no result: SMN2 splice up)
CC(=O)OCc1nc2ccccc2s1	FLuc counter 5.36µM, ELG1 genotox inconclusive
O=C(Nc1cccc(NC(=O)c2ccc3c(c2)OCO3)c1)c1ccccc1	FLuc counter inconclusive
O=C(Nc1ccccc1-c1nc2ccccc2s1)C1=COCCO1	none
CCOc1ccc2ccccc2c1/C=N/NC(=O)c1ccc(C)nc1	FLuc counter 4.78µM (no result: SMN2 splice up)
COC(=O)CC(=O)CSc1nc2c(cc1C#N)CCC2	SMN2 splice up 1.3µM, FLuc counter 13µM
CC(=O)Nc1ccc(/C=C2\CCc3ccccc3C2=O)cc1	FLuc counter 6.7µM, NPC1 prom act 3.2µM, Rab9 prom act inconclusive, ELG1 genotox inconclusive (no result: SMN2 splice up)
CC(=O)Oc1ccc2c(=O)c(-c3ccccc3)coc2c1	SMN2 splice up 25µM, FLuc counter 13µM, NPC1 prom act inconclusive, Rab9 prom act inconclusive
CCOc1ccc(NC(=O)Nc2nc3ccc(S(C)(=O)=O)cc3s2)cc1	none (no result: SMN2 splice up)
CCOC(=O)c1sc(NC(=O)c2ccccc2OCC)nc1C	NPC1 prom act inconclusive, Rab9 prom act inconclusive
N#Cc1ccccc1/C=N/Nc1nc(-c2ccccc2)c2cc(Cl)ccc2n1	none
N#Cc1cc2c(nc1SCC(N)=O)CCCCC2	SMN2 splice up 25µM, NPC1 prom act 4µM, Rab9 prom act 3.2µM, ELG1 genotox inconclusive
COc1cc(OC)cc(C(=O)Nc2cc(-c3nc4ccccc4s3)ccc2OC)c1	FLuc counter inconclusive (no result: NPC1 prom act, Rab9 prom act, ELG1 genotox)
COc1cccc(/C=N/NC(=O)c2cnn(-c3ccccc3)c2N)c1	FLuc counter 12µM, NPC1 prom act inconclusive, Rab9 prom act inconclusive (no result: SMN2 splice up)
CCOc1ccc(-c2cc(C(=O)NCCCN3CCN(CC)CC3)c3ccccc3n2)cc1	FLuc counter 8.5µM
Cc1nc2c3cccnc3nn2c(C)c1CCC(=O)NCc1ccccc1Cl	none (no result: NPC1 prom act, Rab9 prom act, ELG1 genotox)
CCc1cc2c(=O)n(CC(=O)NC3CCCCC3)cnc2s1	none (no result: SMN2 splice up)
O=C(N/N=C/c1cc(Br)c(O)c(Br)c1O)c1ccc2c(c1)OCCO2	FLuc counter 7.57µM, ELG1 genotox inconclusive (no result: SMN2 splice up)
NNC(=O)c1cc(-c2ccccc2)sc1N	FLuc counter inconclusive (no result: SMN2 splice up)
Cc1cccc(NC(=O)Nc2cccc(C)n2)n1	FLuc counter 17µM, Rab9 prom act inconclusive
COc1cccc(C(=O)COc2cccc(NC(=O)c3ccco3)c2)c1	FLuc counter 27µM (no result: SMN2 splice up)
Cn1c(O)c(/C=N/NC(=O)c2cc3ccccc3cc2O)c2ccccc21	FLuc counter 17µM, NPC1 prom act inconclusive, Rab9 prom act 3.5µM, ELG1 genotox inconclusive (no result: SMN2 splice up)
O=C(O)c1ccc(-c2nc3ccccc3[nH]2)cc1	FLuc counter 15.1µM
COc1cc(SC)ccc1C(=O)N1CCC(Cc2ccccc2)CC1	none (no result: SMN2 splice up, FLuc counter, ELG1 genotox)
c1ccc(-c2nc3ccccc3s2)nc1	SMN2 splice up 15.8µM, FLuc counter 3.79µM, NPC1 prom act 1.41µM, Rab9 prom act 1.41µM, ELG1 genotox inconclusive
O=C(NNC1=NS(=O)(=O)c2ccccc21)c1ccccc1Cl	FLuc counter 17µM (no result: SMN2 splice up)
COCCc1nn2c(=O)cc(COC(=O)c3ccc(C(C)(C)C)cc3)nc2s1	none (no result: SMN2 splice up, NPC1 prom act, Rab9 prom act, ELG1 genotox)
O=C(c1cccc(N2C(=O)C3C4C=CC(C4)C3C2=O)c1)N1CCN(c2ccccc2Cl)CC1 (configuration not stated)	none (no result: SMN2 splice up)
Cc1ccc(-c2cc(C(=O)Nc3c(C#N)cnn3C)no2)cc1	SMN2 splice up inconclusive, FLuc counter 6.7µM
COc1cc(NC(=O)NCC2CCN(Cc3ccccc3C)CC2)cc(OC)c1OC	none (no result: SMN2 splice up)
Cc1ccc(N/C=C2\CCCCC2=O)nc1	FLuc counter 21.3µM, Rab9 prom act inconclusive, ELG1 genotox inconclusive
Cc1cc(C(=O)CN2C(=O)NC3(CCCCCC3)C2=O)c(C)n1C	FLuc counter inconclusive, Rab9 prom act inconclusive (no result: SMN2 splice up)
CCCCCn1cnc2sc(CC)cc2c1=O	SMN2 splice up 12.6µM, FLuc counter 23.9µM, NPC1 prom act inconclusive, Rab9 prom act 2.82µM, ELG1 genotox inconclusive
CCOC(=O)c1c(C)oc2ccc(O)c(CN(C)C)c12	none
O=C(Nc1ccc([N+](=O)[O-])cc1)Nc1ccc2c(c1)OCCO2	SMN2 splice up 6.31µM, FLuc counter 2.13µM, NPC1 prom act 1µM, Rab9 prom act 0.794µM
